# PubChem BioAssay (NCATS)
# Results filed as inconclusive are left out. Values without a mark were called inactive. Activity calls are given as the source filed them. The call rests on the fitted dose curve; in most records, active means well fitted inhibition curve with a large enough effect; inconclusive means small, poorly fitted or top-dose-only effect; inactive means flat fitted curve, though single readings scatter.
# Tested on: TAB113
# Assay: qHTS profiling for inhibitors of Plasmodium falciparum proliferation (AID 504749); further: nearly all actives have a fitted effect of over 60% in size;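 on activity, negative = inhibition: 0% = DMSO vehicle and full inhibition = artemisinin control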
# Details: P. falciparum in erythrocytes, SYBR Green DNA, 72 h; series mostly up to 28.7 µM; activity, negative = inhibition: at the top concentration
# In short: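 P. falciparum-infected erythrocytes (0.3% parasitemia, 2.5% hematocrit final) were exposed to compounds for 72 h at 37 C in 5% CO2, then lysed with SYBR Green buffer overnight at room temperature; parasite DNA fluorescence was normalized to artemisinin and DMSO controls.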
# Potency means the concentration at half of the fitted maximal effect.
Structure (SMILES),"activity, negative = inhibition",Potency
C[C@](N)(Cc1ccc(O)cc1)C(=O)O,3.24%,–
CC(=O)c1ccc2c(c1)N(CCCN(C)C)c1ccccc1S2,-7.99% [at 12.8 µM],–
CSc1ccc2c(c1)N(CCC1CCCCN1C)c1ccccc1S2 (stereo not given),–,10 µM (active)
CCCn1cnc2c1c(=O)n(CCCCC(C)=O)c(=O)n2C,1.29%,–
CCN(CC)CCSC(=O)C(c1ccccc1)c1ccccc1,–,inactive
CCN(CC)CCNC(=O)c1c(C)[nH]c(/C=C2\C(=O)Nc3ccc(F)cc32)c1C,–,10 µM (active)
CNCCCC1c2ccccc2C=Cc2ccccc21,-29% [at 12.8 µM],–
CC1=C(CC(=O)O)c2cc(F)ccc2/C1=C\c1ccc(S(C)=O)cc1 (stereo not given),-10.4%,–
CC(CN1c2ccccc2Sc2ccccc21)N(C)C (stereo not given),4.93%,–
C=Cc1c(C)c2cc3[nH]c(cc4nc(cc5nc(cc1[nH]2)C(C)=C5CCC(=O)O)C(CCC(=O)O)=C4C)c(C)c3C=C,-4.84%,–
CN(C)CCN(Cc1ccccc1)c1ccccn1,-19.7%,–
OCc1cc(C(O)CNCCCCCCOCCCCc2ccccc2)ccc1O (stereo not given),-22.9%,–
O=C(O)CN1C(=O)c2cccc3cccc(c23)C1=O,-1.57%,–
COC(=O)C1=C(C)NC(C)=C(C(=O)OC)C1c1ccccc1[N+](=O)[O-],-13.2%,–
CC1=C(/C=C/C(C)=C/C=C/C(C)=C/C(=O)O)C(C)(C)CCC1,-17.4%,–
CCCCN(CCCC)CC(O)c1cc(Cl)cc2c1-c1ccc(Cl)cc1/C2=C/c1ccc(Cl)cc1 (stereo not given),–,0.0056 µM (active)
CC(=O)Oc1ccc(C2(c3ccc(OC(C)=O)cc3)C(=O)Nc3ccccc32)cc1,12.3%,–
CN1CCCCC1CCN1c2ccccc2Sc2ccc(S(C)=O)cc21 (stereo not given),-28%,–
Cc1c(O)cccc1C(=O)N[C@@H](CSc1ccccc1)[C@H](O)CN1C[C@H]2CCCC[C@H]2C[C@H]1C(=O)NC(C)(C)C,–,12.6 µM (active)
O=C1NC(=O)[C@@]2(CCOc3ccc(F)cc32)N1,12.8%,–
